Out of some 350,000 compounds screened, about 7,000 (2%) were called active. This is one part of a sample in which actives are shown more often than they occur. Rule as the data show it: active = activation above about 40%; inconclusive = no clear call, values can overlap the other calls; inactive = below that.
assay: Bmi1 luciferase reporter increase in mESCs, primary screen, esBAF inhibitor project, mouse ES cells, Bmi1 luciferase knock-in, single point (AID 602393); details: 24 h, at 12.5 µM, hits give high values, 100% = twice the neutral-well signal;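 also: 0% = median of the plate's neutral control wells and 100% = double that signal; a rise in the Bmi1 reporter signal indicates esBAF inhibition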

Reporter increase, inactive:
Cc1noc(C)c1NC(=O)Nc1ccc2c(c1)C(=O)N([C@@H](C)CO)C[C@H](C)[C@@H](CN(C)C(=O)C1CCCCC1)OCCCC[C@@H](C)O2 3.6%
CC(=O)c1c(C)[nH]c(C(=O)OCC(=O)Nc2c(C)cccc2C)c1C -23.7%
COc1ccc(NS(=O)(=O)c2ccc3oc(SCC(N)=O)nc3c2)cc1 4.52%
Cc1nn(CC(=O)NCC2CCCO2)c(=O)c2cc3ccccc3n12 (configuration not stated) -0.752%
CCS(=O)(=O)N1[C@H](C#N)[C@H](c2ccc(-c3cccc(F)c3)cc2)[C@@H]1CO 2.95%
O=C(NC1CCCC1)[C@H]1[C@H](CO)[C@H]2Cn3c(ccc(-c4ccccc4F)c3=O)[C@@H]1N2C(=O)CC1CC1 -2.95%
C/C=C/c1ccc([C@H]2[C@@H](CO)N(C(=O)Cc3ccncc3)[C@@H]2CNC(C)=O)cc1 -0.088%
O=C(CN1CCCCCC1)Nc1ccc(Cl)cc1F -12.4%
O=C(Cc1ccncc1)N[C@H]1CC[C@H](CCn2cc(-c3ccccc3F)nn2)O[C@@H]1CO 12.7%
Cc1noc(C)c1S(=O)(=O)Nc1ccc2c(c1)C(=O)N([C@H](C)CO)C[C@@H](C)[C@@H](CN(C)S(=O)(=O)c1ccc(Cl)cc1)O2 6.53%
COc1ccc(-c2ccc3c(c2)O[C@H](CN(C)Cc2ccccc2C(=O)O)[C@H](C)CN([C@@H](C)CO)S3(=O)=O)cc1 4.05%
CC(OC(=O)c1cc2ccccc2[nH]1)C(=O)N(C)c1ccccc1 (configuration not stated) 7.66%
C[C@@H]1CN([C@H](C)CO)C(=O)c2cc(C#CC3CC3)cnc2O[C@@H]1CN(C)Cc1ccccn1 -2.08%
CO[C@H]1CN(C)C(=O)c2cc(NS(=O)(=O)CC(F)(F)F)ccc2OC[C@@H](C)N(Cc2nccs2)C[C@@H]1C -3.43%
O=C(CN1CCN(c2ccc(Cl)cc2)CC1)c1ccccc1 -0.082%
CCCC(=O)Nc1nc2ccc(NC(=O)c3c(F)c(F)c(OC)c(F)c3F)cc2s1 -33%
Cc1ccc(S(=O)(=O)Oc2ccc(/C=N/NC(=O)c3ccncc3)cc2)cc1 4.2%
Cc1ccc(S(=O)(=O)N(C)C[C@@H]2OCCCC[C@@H](C)Oc3ccc(NC(=O)Nc4ccc(C(F)(F)F)cc4)cc3C(=O)N([C@@H](C)CO)C[C@@H]2C)cc1 1.3%
Oc1[nH]c2ccc(Br)cc2c1N=Nc1nn[nH]n1 6.07%
C[C@@H]1CN([C@H](C)CO)C(=O)CCCn2nncc2CO[C@@H]1CN(C)Cc1ccc2c(c1)OCCN2C -3.86%
CCC(=O)Nc1ccc2c(c1)C(=O)N(C)[C@@H]1CC[C@@H](CC(=O)N[C@@H](C)c3ccccc3)O[C@@H]1CO2 -1.27%
CS(=O)(=O)Nc1ccc2c(c1)[C@@H]1C[C@H](CC(=O)NCc3cc(F)ccc3F)O[C@@H](CO)[C@@H]1O2 1.97%
COc1ccc(OC)c(NC(=O)Cc2cccs2)c1 0.423%
CSc1ccccc1NC(=O)c1cc(Cl)sc1Cl -9.78%
CCCCN(CC)CCCNC(=O)c1ccc(CSc2nc3ccncc3[nH]2)cc1 0.105%
O=C(CSc1nc2ccccc2c(=O)n1-c1ccc(F)cc1)NC1CC1 -5.85%
C[C@@H]1CN([C@H](C)CO)C(=O)c2cc(NC(=O)CCCN(C)C)ccc2O[C@@H](C)CCCCO[C@H]1CN(C)CC1CCCCC1 -2.94%
COCOc1cc(O)c(C(=O)/C=C/c2ccc(OCOC)c(OCOC)c2)c(OCOC)c1 15.9%
Cc1cccc(N(CC(=O)N2CCOCC2)S(C)(=O)=O)c1 0.817%
CCN(CC)S(=O)(=O)c1ccc2nc(CSc3nnnn3-c3ccc(O)cc3)[nH]c2c1 1.1%
CC(C)c1ccc(S(=O)(=O)NC2CCCC2)cc1 1.91%
Cc1ccn2c(-c3csc(Nc4ccc(C(=O)O)cc4)n3)c(C)nc2c1 3.65%
O=C(C[C@@H]1C=C[C@@H](NC(=O)c2ccc3c(c2)OCO3)[C@H](CO)O1)NC1Cc2ccccc2C1 4.12%
S=C1NC(c2ccccc2)=NCN1c1ccc(Br)cc1 30.7%
CO[C@@H]1CC[C@@H]2CCOc3ccc(C#N)cc3C(=O)N(C)C[C@H](c3ccccc3)CC(=O)N(C)C[C@H]1O2 -4.55%
CCCN(C)C[C@H]1Oc2ncc(-c3cccnc3)cc2C(=O)N([C@@H](C)CO)C[C@@H]1C 5.67%
CC(C)(c1ccccc1)c1ccc(OCCN2CCCC2)cc1 -18.8%
Cc1ccccc1OCC(=O)Nc1nnc(S(=O)(=O)N2CCCC2)s1 1.57%
COc1ccc(S(=O)(=O)N(C)C[C@H]2Oc3ccc(NC(=O)Nc4c(C)noc4C)cc3C(=O)N([C@@H](C)CO)C[C@@H]2C)cc1 -2.46%
Nc1cc(N)nc(SCc2ccc(Cl)cc2)n1 33.3%
COc1ccccc1NC(=O)Nc1nc(CC(=O)Nc2ccccc2F)cs1 1.14%
COc1ccc(CNC(=O)[C@H](Cc2c[nH]c3ccccc23)NC(C)=O)cc1OC 3.18%
CC(C)NC(=O)COCc1cc(-c2ccc3c(c2)OCO3)on1 16.1%
Cc1c(CCC(=O)O)c(=O)oc2cc(OCc3ccc(Br)cc3)ccc12 14.3%
Cc1noc(C)c1-c1ccc(C(=O)NCc2ccncc2)c2occc12 8.81%
CCC(=O)N(C)C[C@@H]1Oc2cc(-c3ccc(C#N)cc3)ccc2S(=O)(=O)N([C@@H](C)CO)C[C@@H]1C 2.37%
CCCCCOc1ccc(/C=C/C(=O)NCCc2nc3ccccc3[nH]2)cc1OC 1.93%
COc1ccc(-n2c(SC)nc(O)cc2=O)cc1 -1.49%
CN(C)c1ccc(CNC23CN4CN(CN(C4)C2)C3)cc1 2.1%
C[C@H](CO)N1C[C@H](C)[C@H](CN(C)C(=O)C2CCOCC2)Oc2ncc(-c3ccccc3F)cc2C1=O -0.932%
COc1cccc(NC(=O)COC(=O)/C=C/c2ccco2)c1 -3.7%
Cc1cc(/C=C2/SC(=O)N(CC(=O)N3CCCC3)C2=O)c(C)n1C 0.583%
C=CCc1c(C)nc2cc(-c3ccccc3)[nH]n2c1=O 34.3%
Cc1ccc(-c2cnc3c(c2)C(=O)N([C@H](C)CO)C[C@@H](C)[C@@H](CN(C)C(=O)CN(C)C)O3)cc1 -1.4%
CCOC(=O)c1[nH]c2ccc(C)cc2c1N=C(C)N(C)C 1.77%
COc1cccc(-c2noc(C3CCCN(C(=O)c4ccc(F)cc4)C3)n2)c1 (configuration not stated) 5.64%
CC(=O)N1[C@@H]2Cn3c(ccc(C4=CCCC4)c3=O)[C@H]1[C@@H](C(=O)NC1CCC1)[C@@H]2CO 1.06%
CC(=O)Nc1ccc2c(c1)C(=O)N(C)[C@H]1CC[C@@H](CC(=O)NCC3CC3)O[C@H]1CO2 9.13%
Cc1cc2c(=O)n(C)c(SCC(=O)c3cc4ccccc4o3)nc2s1 -5.28%
COCC(=O)Nc1ccc2c(c1)C(=O)N(C)[C@@H]1CC[C@@H](CC(=O)NCCCN(C)C)O[C@@H]1CO2 12.8%
C[C@H](CO)N1C[C@H](C)[C@H](CN(C)Cc2ccc(C(F)(F)F)cc2)Oc2ccc(NC(=O)CCCCCC(=O)Nc3ccccc3N)cc2CC1=O -12.1%
Cc1cc(Cl)c2oc(C(=O)N(C)C(C)c3ccccn3)c(C)c2c1 (configuration not stated) 31.4%

Reporter increase, active:
CCOC(=O)C1(Cc2cccc(OC)c2)CCCN(C(=O)CCSC)C1 (configuration not stated) 51.6%
COc1ccccc1-c1cc(C(=O)N2CCCCC2)no1 52.4%
CC(=O)c1c(C)[nH]c(C(=O)COC(=O)c2cccs2)c1C 48.6%
COc1ccc(C(=O)NC(=S)NC2CCCCC2)cc1 53.2%
CC(C)Cc1ccc(-c2cc3nc(NCc4cccc(Cl)c4)ccn3n2)cc1 79.4%
O=C(Nc1ccc(C(=O)NCc2ccccc2Cl)cc1)C1=CSCCO1 44%
Cc1ccc2cc(/C=N/Nc3ccc(C(=O)O)cc3)c(Cl)nc2c1 63.2%
CC(C)c1ccc(C(=O)NCCCc2ccccc2)cc1 55.1%
Cc1cc(C(=O)NCCc2ccc(Cl)cc2)c(C)o1 55.1%
Cc1ccc(C)c(NC2=NCC(=O)N2c2ccc3c(c2)OCCO3)c1 47.5%
COc1cccc(/C(C)=N/Nc2ncc(Cl)cc2Cl)c1 54%
Cc1csc(NC(=O)Nc2ccccc2[N+](=O)[O-])n1 60.4%
CC(=O)Nc1cccc(-c2cnc3ccccc3n2)c1 72.3%
CN(C(=O)COC(=O)c1cc(=O)[nH]c2ccccc12)C1CCCCC1 59.3%
c1ccc2cc3[nH]c(CN4CCCCC4)nc3cc2c1 43.8%

From PubChem BioAssay AID602393 (Broad Institute, 2012)
